The source made the active and inactive calls. How the source made its calls: active means hit-call score of the fitted dose curve at least 0.9, where 1 is the maximum; inactive means score below 0.9.

A short description of assay [1]: ATG_GRE_CIS: Attagene CIS-FACTORIAL HepG2 Assay for human Glucocorticoid Response Elements (GRE) (AID 2282947). To be noted: HepG2 GRE cis-reporter, Attagene multiplex mRNA; actives raise or lower the signal. A digest of the protocol: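 Transient MRTU transfection of human HepG2 liver cells; cis-regulated reporters report endogenous factors. 24 h dosing → RNA isolation → RT-PCR → 6-FAM primer extension → HpaI cut → CE fragment analysis. Bidirectional fit, DMSO negative control.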

The nature of assay [2]: ATG_ISRE_CIS: Attagene CIS-FACTORIAL HepG2 Assay for human Interferon Regulatory Factor 1 (IRF1) binding to an Interferon-Stimulated Response Element (ISRE) (AID 2282948). The note with it: HepG2 ISRE cis-reporter (Attagene), mRNA transcription readout; actives raise or lower the signal. A digest of the protocol:
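Transfected HepG2 (multiple reporter transcription units, cis elements) dosed 24 h. RNA → oligo(dT) RT → PCR → 6-FAM primer extension → HpaI → CE. DMSO = negative control/baseline.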

Assay [3] is described as follows: ATG_M_32_CIS: Attagene CIS-FACTORIAL HepG2 Assay for M32 Transcription Factor (Internal Marker) (AID 2282949).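 Further: background control marker of the multiplexed CIS panel rather than a real target.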 The note with it: HepG2 Attagene cis-factorial M32 reporter, mRNA; actives raise or lower the signal. A digest of the protocol:
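HepG2 cells transiently transfected with multiplexed cis-regulated reporter units, dosed 24 h. Reporter mRNA quantified by RT-PCR, 6-FAM labelling, HpaI digestion and capillary electrophoresis; bidirectional fit vs DMSO.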

A short description of assay [4]: ATG_M_06_CIS: Attagene CIS-FACTORIAL HepG2 Assay for M06 Transcription Factor (Internal Marker) (AID 2282950). The note with it: HepG2 Attagene CIS-FACTORIAL M06 internal marker reporter; actives raise or lower the signal. A digest of the protocol:
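Internal background marker within multiplexed cis-reporter HepG2 system. Cells transiently transfected, dosed 24 h; reporter mRNA measured by RT-PCR, HpaI digestion and capillary electrophoresis. Bidirectional fit relative to DMSO.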

Assay [5] concerns the target Hypoxia-inducible factor 1-alpha (Homo sapiens) (UniProt Q16665). Description: ATG_HIF1a_CIS: Attagene CIS-FACTORIAL HepG2 Assay for human Hypoxia Inducible Factor 1 (HIF1A) (AID 2282951). The note with it: HepG2 Attagene cis-factorial HIF1a reporter transcription; actives raise or lower the signal. A digest of the protocol: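 After 24 h chemical exposure of reporter-transfected HepG2 cells, reporter cDNA was PCR-amplified, labelled by 6-FAM primer extension (2 min 95 C, 20 s 68 C, 10 min 72 C), HpaI-cut (2 h, 37 C) and analysed by CE.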

In assay [6] the target is Hepatocyte nuclear factor 6 (Homo sapiens) (UniProt Q9UBC0). Kind of assay: ATG_HNF6_CIS: Attagene CIS-FACTORIAL HepG2 Assay for human Hepatocyte Nuclear Factor 6 (HNF6) (AID 2282952). The note with it: HepG2 Attagene cis-factorial HNF6 reporter transcription; actives raise or lower the signal. A digest of the protocol:
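Reporter mRNA induction or loss in HepG2 after 24 h exposure; transient cis-MRTU transfection; fragments quantified by capillary electrophoresis; bidirectional analysis, DMSO as negative control.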

The target of assay [7] is Heat shock factor protein 1 (Homo sapiens) (UniProt Q00613). Description: ATG_HSE_CIS: Attagene CIS-FACTORIAL HepG2 Assay for human Heat Shock Transcription Factor 1 (HSE) (AID 2282953). The note with it: HepG2 HSE cis-reporter, Attagene RNA transcription; actives raise or lower the signal. A digest of the protocol:
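HepG2 cells transfected with cis-promoter reporter units sensing endogenous transcription factor activity; reporter mRNA quantified 24 h post-dose by RT-PCR and capillary electrophoresis of 6-FAM-labelled products. Bidirectional fitting against DMSO.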

Assay [8] can be described thus: ATG_MRE_CIS: Attagene CIS-FACTORIAL HepG2 Assay for human Metal Responsive Element (MRE) (AID 2282954). To be noted: HepG2 MRE cis-reporter transcription, Attagene multiplex; actives raise or lower the signal. A digest of the protocol: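 Transient MRTU transfection of HepG2 (FuGene 6); 24 h dosing; total RNA → oligo(dT) RT, PCR, 6-FAM primer extension, HpaI cut, CE. Bidirectional fit vs DMSO.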

Assay [9] has as its target Paired box protein Pax-6 (Homo sapiens) (UniProt P26367). Kind of assay: ATG_Pax6_CIS: Attagene CIS-FACTORIAL HepG2 Assay for human Paired Box 6 (PAX6) (AID 2282956). To be noted: HepG2 CIS-FACTORIAL PAX6 reporter transcription, RNA readout; actives raise or lower the signal. A digest of the protocol: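 Transient MRTU transfection of HepG2 → compound exposure 24 h → TriZol RNA, oligo(dT) RT → PCR, 6-FAM primer extension, HpaI cut → capillary electrophoresis; activity fitted both directions against DMSO.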

Assay [10] in a line: ATG_PXRE_CIS: Attagene CIS-FACTORIAL HepG2 Assay for human Pregnane X Receptor Element (PXRE) (AID 2282957). To be noted: HepG2 Attagene CIS-FACTORIAL PXRE reporter, mRNA; actives raise or lower the signal. A digest of the protocol:
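Transiently transfected HepG2 cells were dosed and incubated for 24 h. RNA was then isolated, DNase-treated, reverse-transcribed and reporter sequences amplified. Labeled, HpaI-digested fragments were quantified by capillary electrophoresis against DMSO.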

A short description of assay [11]: ATG_PPRE_CIS: Attagene CIS-FACTORIAL HepG2 Assay for human Peroxisome Proliferator-activated Response Element (PPRE) (AID 2282958). To be noted: HepG2 PPRE cis-element reporter, Attagene transcription factor profiling; actives raise or lower the signal. A digest of the protocol: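 PPRE activity in HepG2: transient cis-reporter transfection, 24 h compound incubation, reporter mRNA by RT-PCR and CE fluorescence; gain/loss fitted against DMSO.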

Assay [12] in a line: ATG_RORE_CIS: Attagene CIS-FACTORIAL HepG2 Assay for human RAR-related Orphan Receptor Element (RORE) (AID 2282959). The note with it: HepG2 Attagene cis-factorial RORE reporter, mRNA; actives raise or lower the signal. A digest of the protocol:
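A 24-hour exposure of transfected HepG2 hepatoma cells precedes RNA isolation and reporter RT-PCR. Labeled products are digested with HpaI and resolved by capillary electrophoresis, with gain or loss of signal scored relative to DMSO.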

The nature of assay [13]: ATG_Sox_CIS: Attagene CIS-FACTORIAL HepG2 Assay for human SRY-box transcription factor (SOX) (AID 2282960). The note with it: HepG2 Attagene cis-factorial SOX reporter, mRNA; actives raise or lower the signal. A digest of the protocol:
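HepG2, cis reporter units, 24 h exposure. Reporter mRNA: RT-PCR → FAM labelling → HpaI → CE fluorescence. Bidirectional fit vs DMSO.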

Assay [14] has as its target Transcription factor Sp1 (Homo sapiens) (UniProt P08047). Kind of assay: ATG_Sp1_CIS: Attagene CIS-FACTORIAL HepG2 Assay for human Specificity Protein 1 (Sp1) (AID 2282961). To be noted: HepG2 Sp1 cis-reporter transcription, actives raise or lower the signal. A digest of the protocol:
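Liver-derived HepG2 cells, cis-element reporter library, 24 h treatment; RNA isolated, cDNA amplified with reporter-specific primers, FAM-labeled fragments sized on capillary analyzer. DMSO baseline, bidirectional curve fit.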

Assay [15] is described as follows: ATG_SREBP_CIS: Attagene CIS-FACTORIAL HepG2 Assay for human Sterol Regulatory Element Binding (SREBP) (AID 2282962). The note with it: HepG2 Attagene cis-factorial SREBP reporter, mRNA; actives raise or lower the signal. A digest of the protocol:
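Transfected HepG2 (cis-regulated reporter library, endogenous TFs) → compound 24 h → total RNA → oligo(dT) RT → reporter-specific PCR → FAM primer extension, HpaI cut → CE fluorescence. Fit bidirectional vs DMSO.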

Assay [16] has as its target Signal transducer and activator of transcription 3 (Homo sapiens) (UniProt P40763). Description: ATG_STAT3_CIS: Attagene CIS-FACTORIAL HepG2 Assay for human Signal Transducer and Activator of Transcription 3 (STAT3) (AID 2282963). The note with it: HepG2, Attagene cis-factorial STAT3 reporter transcription; actives raise or lower the signal. A digest of the protocol:
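Endogenous STAT3-responsive cis-element activity was read in transiently transfected HepG2 cells after 24 h treatment. Reporter transcripts were quantified via RT-PCR and capillary electrophoresis, with DMSO as negative control and bidirectional curve fitting.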

Assay [17] in a line: ATG_TA_CIS: Attagene CIS-FACTORIAL HepG2 Assay for human TA Basal Promoter (AID 2282964). To be noted: HepG2 Attagene CIS-factorial TA basal promoter reporter; actives raise or lower the signal. A digest of the protocol: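 HepG2 cells transiently transfected with multiple reporter units under cis promoter elements, reporting endogenous transcription factor activity; this endpoint tracks the TA basal promoter as background control. Reporter mRNA after 24 h dosing measured by RT-PCR/capillary electrophoresis; bidirectional fits versus DMSO.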

A short description of assay [18]: ATG_TCF_b_cat_CIS: Attagene CIS-FACTORIAL HepG2 Assay for human T-Cell-Factor with beta-catenin (TCF/b-cat) (AID 2282965). The note with it: HepG2 TCF/beta-catenin cis-reporter transcription, actives raise or lower the signal. A digest of the protocol:
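Endogenous transcription factor activity is captured through cis-promoter reporter constructs transiently introduced into human HepG2 liver cells. Induced reporter mRNA is measured after 24 h and fitted bidirectionally relative to DMSO.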

Assay [19] is described as follows: ATG_PBREM_CIS: Attagene CIS-FACTORIAL HepG2 Assay for human Phenobarbital-responsive Enhancer Module (PBREM) (AID 2282955). To be noted: HepG2 PBREM cis-reporter, Attagene multiplexed transcription; actives raise or lower the signal. A digest of the protocol:
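Measures endogenous factor action on a phenobarbital-responsive enhancer module. HepG2 transiently carrying cis reporters, 24 h treatment, mRNA read-out by RT-PCR plus capillary electrophoresis.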

Sequence of Hypoxia-inducible factor 1-alpha (Homo sapiens) (Q16665 whole entry, looked up): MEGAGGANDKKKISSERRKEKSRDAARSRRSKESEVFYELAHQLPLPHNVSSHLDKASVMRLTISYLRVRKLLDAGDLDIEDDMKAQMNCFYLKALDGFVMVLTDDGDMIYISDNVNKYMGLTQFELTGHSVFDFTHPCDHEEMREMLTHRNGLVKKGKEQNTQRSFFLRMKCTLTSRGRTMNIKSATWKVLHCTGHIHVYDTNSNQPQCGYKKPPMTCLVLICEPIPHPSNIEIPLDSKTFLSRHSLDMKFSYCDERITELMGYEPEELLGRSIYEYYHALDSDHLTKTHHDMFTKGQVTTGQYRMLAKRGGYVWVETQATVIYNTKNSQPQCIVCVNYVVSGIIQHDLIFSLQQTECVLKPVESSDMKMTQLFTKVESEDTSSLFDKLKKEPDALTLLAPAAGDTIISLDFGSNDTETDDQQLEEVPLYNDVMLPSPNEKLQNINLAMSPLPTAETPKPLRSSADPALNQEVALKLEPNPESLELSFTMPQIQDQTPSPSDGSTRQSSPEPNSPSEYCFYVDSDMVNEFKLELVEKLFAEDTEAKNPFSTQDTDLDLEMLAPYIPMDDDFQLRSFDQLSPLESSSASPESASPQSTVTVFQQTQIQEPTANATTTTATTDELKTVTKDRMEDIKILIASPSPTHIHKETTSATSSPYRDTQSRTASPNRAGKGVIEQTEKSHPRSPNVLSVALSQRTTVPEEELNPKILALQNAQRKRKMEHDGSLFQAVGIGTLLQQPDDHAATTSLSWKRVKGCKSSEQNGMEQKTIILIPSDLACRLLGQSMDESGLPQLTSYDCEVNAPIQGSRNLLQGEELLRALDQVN
Sequence of Heat shock factor protein 1 (Homo sapiens) (Q00613 whole entry, looked up): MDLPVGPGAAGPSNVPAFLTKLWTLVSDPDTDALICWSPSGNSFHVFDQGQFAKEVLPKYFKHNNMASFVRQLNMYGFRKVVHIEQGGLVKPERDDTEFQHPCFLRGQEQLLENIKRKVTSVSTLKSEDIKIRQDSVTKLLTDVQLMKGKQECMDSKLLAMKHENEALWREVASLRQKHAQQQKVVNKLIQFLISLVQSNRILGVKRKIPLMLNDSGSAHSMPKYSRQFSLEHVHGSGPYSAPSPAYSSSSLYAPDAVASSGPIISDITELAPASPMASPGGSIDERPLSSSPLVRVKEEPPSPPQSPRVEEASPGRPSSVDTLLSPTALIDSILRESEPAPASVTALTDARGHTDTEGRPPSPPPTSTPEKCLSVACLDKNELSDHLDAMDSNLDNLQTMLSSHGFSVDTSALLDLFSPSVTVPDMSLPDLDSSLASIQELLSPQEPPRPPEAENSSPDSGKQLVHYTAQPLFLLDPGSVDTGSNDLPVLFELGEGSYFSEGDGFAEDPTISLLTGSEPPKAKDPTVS
Sequence of Signal transducer and activator of transcription 3 (Homo sapiens) (P40763 whole entry, looked up): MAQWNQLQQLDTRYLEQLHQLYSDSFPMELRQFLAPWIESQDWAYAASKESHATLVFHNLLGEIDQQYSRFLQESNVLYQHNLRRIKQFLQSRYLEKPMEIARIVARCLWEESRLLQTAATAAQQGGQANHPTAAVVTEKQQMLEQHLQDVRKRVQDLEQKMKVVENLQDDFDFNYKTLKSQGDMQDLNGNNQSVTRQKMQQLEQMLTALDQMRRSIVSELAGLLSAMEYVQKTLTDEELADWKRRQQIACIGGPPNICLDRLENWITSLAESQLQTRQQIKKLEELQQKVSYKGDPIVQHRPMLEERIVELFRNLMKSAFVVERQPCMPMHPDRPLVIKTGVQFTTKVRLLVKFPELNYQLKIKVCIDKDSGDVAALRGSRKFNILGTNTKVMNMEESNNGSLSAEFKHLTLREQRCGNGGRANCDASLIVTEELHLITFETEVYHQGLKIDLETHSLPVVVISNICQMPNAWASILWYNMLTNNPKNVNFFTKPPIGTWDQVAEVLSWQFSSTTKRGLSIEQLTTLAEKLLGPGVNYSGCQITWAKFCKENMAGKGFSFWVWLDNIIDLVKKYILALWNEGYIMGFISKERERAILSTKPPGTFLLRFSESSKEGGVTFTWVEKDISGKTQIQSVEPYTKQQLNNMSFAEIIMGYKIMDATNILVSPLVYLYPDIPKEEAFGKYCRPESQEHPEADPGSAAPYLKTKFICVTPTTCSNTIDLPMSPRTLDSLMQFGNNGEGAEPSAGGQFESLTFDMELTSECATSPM
Sequence of Transcription factor Sp1 (Homo sapiens) (P08047 whole entry, looked up, the tested form may be a part): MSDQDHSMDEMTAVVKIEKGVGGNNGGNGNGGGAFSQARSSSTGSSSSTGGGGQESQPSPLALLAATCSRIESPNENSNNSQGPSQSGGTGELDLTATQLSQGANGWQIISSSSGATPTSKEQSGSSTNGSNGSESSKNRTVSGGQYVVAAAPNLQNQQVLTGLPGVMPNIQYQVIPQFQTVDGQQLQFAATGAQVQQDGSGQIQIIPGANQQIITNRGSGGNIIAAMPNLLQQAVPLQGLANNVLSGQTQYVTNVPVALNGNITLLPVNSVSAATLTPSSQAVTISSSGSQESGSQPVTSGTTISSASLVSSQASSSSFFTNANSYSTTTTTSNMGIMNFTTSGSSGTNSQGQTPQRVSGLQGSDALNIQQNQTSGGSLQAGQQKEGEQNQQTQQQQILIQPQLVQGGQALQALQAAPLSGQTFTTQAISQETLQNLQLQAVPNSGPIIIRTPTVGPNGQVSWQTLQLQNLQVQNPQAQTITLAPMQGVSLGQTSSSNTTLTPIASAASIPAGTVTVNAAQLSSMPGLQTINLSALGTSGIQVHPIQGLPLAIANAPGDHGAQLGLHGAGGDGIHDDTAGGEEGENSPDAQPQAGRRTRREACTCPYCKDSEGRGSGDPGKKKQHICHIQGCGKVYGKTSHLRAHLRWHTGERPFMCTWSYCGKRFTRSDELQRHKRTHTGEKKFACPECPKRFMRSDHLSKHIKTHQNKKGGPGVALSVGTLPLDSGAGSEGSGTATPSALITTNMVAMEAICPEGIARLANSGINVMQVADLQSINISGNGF
Sequence of Paired box protein Pax-6 (Homo sapiens) (P26367 whole entry, looked up): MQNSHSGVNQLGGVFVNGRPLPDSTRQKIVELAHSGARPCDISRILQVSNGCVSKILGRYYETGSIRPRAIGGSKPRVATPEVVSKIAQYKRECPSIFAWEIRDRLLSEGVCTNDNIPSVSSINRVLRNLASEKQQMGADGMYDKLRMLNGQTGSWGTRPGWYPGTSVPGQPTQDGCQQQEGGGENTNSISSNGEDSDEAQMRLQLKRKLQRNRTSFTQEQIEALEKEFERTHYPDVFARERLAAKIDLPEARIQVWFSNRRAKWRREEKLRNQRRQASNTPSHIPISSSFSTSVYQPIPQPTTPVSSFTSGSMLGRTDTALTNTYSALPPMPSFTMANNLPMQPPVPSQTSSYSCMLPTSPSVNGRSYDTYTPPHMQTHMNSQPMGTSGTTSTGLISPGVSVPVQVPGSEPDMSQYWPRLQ
Sequence of Hepatocyte nuclear factor 6 (Homo sapiens) (Q9UBC0 whole entry, looked up, the tested form may be a part): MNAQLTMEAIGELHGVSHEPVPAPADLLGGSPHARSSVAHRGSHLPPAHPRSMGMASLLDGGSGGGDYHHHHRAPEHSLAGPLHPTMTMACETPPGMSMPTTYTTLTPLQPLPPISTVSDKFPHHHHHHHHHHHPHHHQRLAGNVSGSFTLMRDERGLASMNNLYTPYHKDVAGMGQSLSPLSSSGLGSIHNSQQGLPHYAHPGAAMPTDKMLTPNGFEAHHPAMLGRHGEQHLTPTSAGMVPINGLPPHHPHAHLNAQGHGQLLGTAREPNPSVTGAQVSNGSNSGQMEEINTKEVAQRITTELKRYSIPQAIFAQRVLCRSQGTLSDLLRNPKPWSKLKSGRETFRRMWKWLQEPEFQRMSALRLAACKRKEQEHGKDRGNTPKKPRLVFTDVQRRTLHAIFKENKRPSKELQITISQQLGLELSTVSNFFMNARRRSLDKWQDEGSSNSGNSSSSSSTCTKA

As a reminder, the AC50 is the concentration giving half of the maximal activity seen. With `CCCCCCCCCCCCCN1CC(C)OC(C)C1` (stereo unspecified), the compound was called inactive in assay [1], in [2], in assay [3], in assay [4], in assay [5] and in assay [6]. Also, the outcome in assay [7], in [8], in assay [9], in assay [11], in assay [12] and in assay [13] was inactive. Further, the result in assay [14], in [15], in assay [16], in [17] and in assay [18] was inactive. Besides, in assay [10], the AC50 was 8 µM (active).
Turning to `[Cl-].[Cl-].[Hg+2]`, the outcome in [2], in assay [3], in [4], in assay [6], in assay [7] and in assay [8] was inactive. The compound was classed as inactive in assay [9], in assay [10], in [12], in assay [13], in assay [14] and in assay [17]. For the same compound, the compound was classed as inactive in [18]. In addition, the AC50 in assay [5] is 33.4 µM (active); in assay [15], 51 µM (active).
`Cc1ccc(N)c(N)c1`: the call in assay [1], in assay [2], in assay [3], in assay [4], in assay [5] and in [6] was inactive. The outcome in assay [7], in assay [19], in assay [10], in [13], in [14] and in [15] was inactive. The compound was classed as inactive in assay [16], in assay [17] and in assay [18]. The figures for the AC50 in assay [8] and in assay [12] were 29.1 µM (active) and 31.2 µM (active), respectively.
For the compound `[O-][Cl+]O`, the outcome in [1], in assay [2], in assay [3], in assay [4], in assay [5] and in [6] was inactive. The compound was classed as inactive in [7], in assay [8], in [9], in assay [10], in [11] and in [12]. Further, the outcome in [13], in assay [14], in [15], in assay [17] and in [18] was inactive.
Take `O=C(O)C1C2CCC(O2)C1C(=O)O` (stereo unspecified): the compound was classed as inactive in assay [1], in assay [4], in [6], in assay [7], in assay [13] and in assay [15]. Moreover, the call in [17] and in assay [18] was inactive. Besides, the AC50 is 61.9 µM (active) in assay [2]; 159 µM (active) in assay [3]; 149 µM (active) in assay [8]; 160 µM (active) in assay [19]; 68.6 µM (active) in assay [10]; 100 µM (active) in assay [12]. For the same compound, in [14], the AC50 is 100 µM (active).
For the compound `Nc1cc(Cl)cc(C(=O)O)c1Cl`, the call in [2], in assay [3], in [4], in [5], in assay [6] and in assay [7] was inactive. The compound was classed as inactive in assay [8], in assay [19], in assay [11], in [12], in assay [13] and in assay [14]. Moreover, the outcome in assay [15], in assay [16], in [17] and in [18] was inactive. Further, the AC50 in assay [10] was 65 µM (active).
On to `CC(C)(C)OOC(C)(C)CCC(C)(C)OOC(C)(C)C`, for which the call in [1], in [2], in assay [3], in [4], in [5] and in [6] was inactive. The call in assay [7], in assay [8], in assay [19], in assay [12], in [13] and in assay [16] was inactive. Moreover, the compound was called inactive in assay [17] and in assay [18]. The AC50 in assay [10] was 8.34 µM (active); in assay [14], 177 µM (active); in [15], 38 µM (active).
